Source: PubChem (National Center for Advancing Translational Sciences (NCATS))
Sampled rows, rich in hits. Any-hit rate of the full collection: about 19%.
HT1080 IDH1KD tx: qHTS for induction of synthetic lethality in tumor cells producing 2HG: qHTS for the HT-1080-IDH1KD cell line | 2% of 360,000 active | HT-1080 IDH1 knockdown viability, ATP luminescence, 48 h | AID 686971, 2013 | Potency, µM (top dose mostly 46.1 µM), inactives show top-dose activity, negative = toxicity, actives largely listed as cytotoxic;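 note: potency is the fitted concentration of half-maximal effect; 0% = DMSO wells and -100% = cell-free medium wells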
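IDH1KD HT-1080 cells, 750/well, RPMI + 5% FBS; compound pinned after 2 h settling; 48 h, 37 °C; CellTiter-Glo luminescence; % activity normalised to DMSO and no-cell wells; curves fitted, classed by r2 and efficacy.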
TDP1 cell CPT: qHTS for Inhibitors of human tyrosyl-DNA phosphodiesterase 1 (TDP1): qHTS in cells in presence of CPT | chicken DT40 Tdp1-/-;hTDP1 cells + 20 nM CPT, ATP luminescence, 48 h | Potency, µM (doses to about 46.2 µM), for inactives: at the top dose activity change, negative = growth inhibition, most hits filed as inhibitors | 12% of 420,000 active | AID 686979, 2013; note: potency is the fitted concentration of half-maximal effect; nearly all actives have a fitted effect of over 55% in size
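Cell growth measured by CellTiter-Glo luminescence after a minimum 48 h, 37 C compound exposure with 20 nM CPT in Tdp1-knockout DT40 cells stably expressing hTDP1, seeded 400/well; qHTS titration format.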
ELG1 DNA repair: qHTS screen for small molecules that inhibit ELG1-dependent DNA repair in human embryonic kidney (HEK293T) cells expressing luciferase-tagged ELG1; 2.3% of 330,000 active; HEK293T ELG1-luciferase reporter, luminescence, 16 h; DNA damage induced by 5-fluorouridine; Potency, µM (top dose mostly 46.1 µM), for inactives: at the highest dose activity change, negative = inhibition, usual class: inhibitors; AID 504467, 2011; note: potency is the fitted concentration of half-maximal effect; nearly all actives have a fitted effect of over 55% in size
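5-Fluorouridine DNA damage + compound/DMSO, 2,000 cells/well, 16 h, 37 °C/5% CO2. ONE-Glo, 30 min RT, luminescence. Readout = decrease in reporter signal.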
HT1080NT lethal: qHTS for induction of synthetic lethality in tumor cells producing 2HG: qHTS for the HT-1080-NT fibrosarcoma cell line; HT-1080-NT fibrosarcoma viability, CellTiter-Glo ATP luminescence, 48 h; Potency, µM (top dose mostly 46.1 µM), inactives show at the top dose activity, negative = less viability, usual class: cytotoxic; 1.6% of 360,000 active; AID 686970, 2013;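 note: NT is the 2HG producing partner of a matched IDH1 knockdown line; potency is the fitted concentration of half-maximal effect; 0% = DMSO-treated cells and -100% = media-only wells without cells; nearly all actives have a fitted effect of over 55% in size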
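Fibrosarcoma NT cells, 750 per well in 5% FBS RPMI, were exposed to compound for 48 hours. Viability: CellTiter-Glo luminescence.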
DT40 TDP1 no CPT: qHTS for Inhibitors of human tyrosyl-DNA phosphodiesterase 1 (TDP1): qHTS in cells in absence of CPT; DT40 Tdp1-/- hTDP1 cells, no CPT, ATP luminescence, 48 h; Potency, µM (top dose mostly 46.2 µM), for the others: top-dose activity change, negative = growth inhibition, hits mostly inhibitors; 15% of 420,000 active; AID 686978, 2013; note: potency is the fitted concentration of half-maximal effect; nearly all actives have a fitted effect of over 55% in size
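Growth kinetics read by CellTiter-Glo luminescence after ≥48 hr at 37 °C. Cells: DT40 Tdp1-/- stably carrying human TDP1, 400 per well, compound exposure in the absence of CPT (DMSO vehicle).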
IL-1B inflam inh: qHTS for Inhibitors of Inflammasome Signaling: IL-1-beta AlphaLISA Primary Screen. activity change, % at 57.5 µM. THP-1 LPS/ATP IL-1B secretion, AlphaLISA, 16 h; active compounds read low. 4.7% of 360,000 active; in the data active = activity change below about -50%; inconclusive = mostly about -30% to -49%
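THP-1 cells pretreated 1 hr with compounds (up to 57.5 uM final), then stimulated with LPS (250 ng/mL final) plus ATP (1.25 mM final); secreted IL-1B measured by AlphaLISA after 16 hr, decreased signal indicating inhibition.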
* = called active by the depositor; ? = inconclusive; . = no result given; [ ] = dose if it differs, or a comment. Unless noted, calls come from the whole dose curve; as a rule, active = well fitted curve in the direction sought with a large enough effect; inconclusive = small, poorly fitted or top-dose-only effect, or another doubt; inactive = no such curve, though single readings can be large; an effect the other way counts as inactive or inconclusive. Unless noted, % is set by controls: 0 for no effect and ±100 for the full control effect.

SMILES	HT1080 IDH1KD tx	TDP1 cell CPT	ELG1 DNA repair	HT1080NT lethal	DT40 TDP1 no CPT	IL-1B inflam inh
Cc1ccnc(Nc2nc(-c3ccccc3)cs2)c1	?	?	?	-19%	?	-6
Cc1cn(CC(=O)N[C@H](C)c2cccc3ccccc23)c(=O)[nH]c1=O	7%	0%	.	5%	-12%	12
Cc1ccc(NC(=O)CSc2ncc3c(n2)-c2ccc(Cl)cc2N(C)S3(=O)=O)cc1F	.	23µM*	.	.	?	.
CCCc1cc(=O)oc2c(C)c(OCC(=O)NC3CCN(Cc4ccccc4)CC3)ccc12	0%	18µM*	-6%	9%	?	-8
COc1ccc(S(=O)(=O)N2CCOCC2)cc1NC(=O)COC(=O)c1oc2ccccc2c1C	-1%	-10%	11%	-16%	?	-17
Cc1ccc(NC(=S)NC(=O)c2cccs2)cc1F	-19%	-108%	?	-12%	7.3µM*	4
O=C(CN1CCN(CC(=O)Nc2ccc(F)cc2)CC1)NCC1(N2CCOCC2)CCCCC1	1%	-13%	4%	4%	-1%	6
COc1ccc(-c2nc3c4ccccc4ccn3c2Cc2ccccc2C(F)(F)F)cc1OC	?	?	.	?	16µM*	-24
O=C(COc1ccc([N+](=O)[O-])cc1Cl)NCC1CCCO1 (stereo not given)	-1%	-5%	?	1%	2%	0
CN(C)CCCN(C(=O)CCc1ccccc1)c1nc2ccc(F)cc2s1	-4%	-19%	4%	-5%	16µM*	-18
COc1ccc(CN2C(=O)C(CC(=O)NC3CCCCC3)CC(C(=O)N(C)C)=C2C)cc1 (stereo not given)	-4%	?	.	-1%	-20%	9
CCOCC(=O)Nc1ccc([N+](=O)[O-])cc1OC	-4%	17%	11%	-7%	-16%	-62*
CN1CCN(c2ncc3nc(-c4cccc(C#N)c4)c(=O)n(CCC#N)c3n2)CC1	.	?	.	.	21µM*	.
CCN1CCCC1CNC(=O)c1cnn(-c2nccc(-c3ccc(C)o3)n2)c1C1CC1 (stereo not given)	.	1%	.	.	-4%	.
Cc1[nH]n2c(=O)c3c(nc2c1-c1ccccc1)CCCC3	23%	?	?	3%	?	0
Cc1ccc(S(=O)(=O)/C=C2\NC(=O)CS2)cc1	0%	-2%	6%	2%	10%	14
CC(=O)C(c1ccccc1)C(c1ccccc1)C(C)[N+](=O)[O-] (stereo not given)	8%	7%	-4%	27%	?	-3
C=CCOC(=O)/C=C/C(=O)NC(N)=O	-2%	10µM*	0%	3%	16µM*	-20
COc1cccc(Nc2ncnc3ccc(Br)cc23)c1	-13%	?	.	-1%	21µM*	14
COc1ccc(CCn2c(=N)c(C(=O)NCC3CCCO3)cc3c(=O)n4ccccc4nc32)cc1 (stereo not given)	1%	5.8µM*	?	-2%	8.2µM*	-15
c1ccc(-c2cc3c(N4CCCC4)ncnc3s2)cc1	9%	?	12%	23%	21µM*	-3
Cc1ccc(OCC(O)CNCc2ccc(F)cc2)cc1 (stereo not given)	?	?	13%	?	?	-78*
COC(=O)C[C@H]1CC[C@H](NC(=O)c2cccc(F)c2)[C@@H](CO)O1	12%	9%	.	?	17%	0
Cc1[nH]c2ccccc2c1SCC(=O)N1CCN(c2ccccc2)CC1	5%	?	-14%	16%	26µM*	-19
C=CC[C@@H](CC(=O)NCCO)C(=O)N[C@H](COC(=O)[C@@H](CC=C)Cc1ccc(F)cc1)Cc1c[nH]c2ccccc12	-1%	?	-6%	0%	?	-11
SMILES	HT1080 IDH1KD tx	TDP1 cell CPT	ELG1 DNA repair	HT1080NT lethal	DT40 TDP1 no CPT	IL-1B inflam inh
NC(=O)c1sc(-c2ccsc2)cc1NS(=O)(=O)c1ccc(C(F)(F)F)cc1	-30%	-24%	18µM*	-26%	?	.
CC(NCc1ccc([N+](=O)[O-])cc1)C1COc2ccccc2O1 (stereo not given)	-2%	-1%	1%	-4%	21µM*	-13
Cc1nc2ccccn2c1C(=O)Nc1ccc(Cl)cc1	-16%	-23%	?	-2%	?	13
Cc1cccc(C(=O)N[C@H](C(=O)Nc2ncc(C)s2)C(C)C)c1	-25%	?	?	-23%	?	?
Cc1cc(S(=O)(=O)NC[C@H]2O[C@@H](n3ccc(N)nc3=O)[C@H](O)[C@@H]2O)c(C)s1	1%	-11%	.	3%	-20%	7
Cc1ccc2c(C)nc(N/C(N)=N/S(=O)(=O)c3ccccc3)nc2c1	1%	-21%	19%	19%	-21%	-12
Cc1ccc(NC(=O)CN(C)C(=O)COC(=O)C2=COCCO2)cc1	12%	-3%	6%	6%	0%	11
COc1ccc(NC(=S)N2CCN(S(=O)(=O)c3ccccc3)CC2)cc1	1%	-9%	-1%	12%	14%	-4
COc1ccc(CNC(=O)CCCn2c(SCC(N)=O)nc3cc4c(cc3c2=O)OCO4)cc1	.	-13%	.	.	0%	.
CCOc1ccc(C(C(=O)NC2CCCCC2)N(C(=O)Cc2cccs2)c2ccc(-n3cnnn3)c(OC)c2)cc1 (stereo not given)	?	?	25%	?	23µM*	0
CC(C)NC(=O)C1CCN(C2CCN(C(=O)c3scc4c3CCCC4)CC2)CC1	-5%	?	2%	3%	?	9
CCOC(=O)c1ccccc1NC(=O)c1ccc2c(=O)n3c(nc2c1)CCCCC3	6%	?	?	0%	?	0
S=c1[nH]nc(C2CCCCC2)n1/N=C/C=C/c1ccccc1	-2%	26µM*	-1%	-8%	?	-25
COCC(C)n1c(C)cc(C(=O)COC(=O)c2n[nH]c3ccccc23)c1C (stereo not given)	-1%	?	?	-1%	26µM*	?
Cc1c(C(=O)c2ccccc2)c(=O)n(C)c(=O)n1C	17%	3%	19%	22%	0%	-1
CCOC(=O)c1c(C)n(-c2ccc(OC)cc2)c2ccc(OC(=O)COc3ccccc3)cc12	.	?	.	.	21µM*	.
